# ChEMBL document CHEMBL3988442, “University of Dundee, Small-Polar-MMV Screening Library” (2021)
# Screen size: about 69,000 compounds; about 950 (1.4%) showed an effect of 50% or more. Only a selection was taken, and strong results are over-represented in it overall.
# Tested on: Mycobacterium tuberculosis
# Assay: Cornell M. t heat shock assay; also: in the data most compounds retested in dose-response had high values
# Assay type: functional, organism-based
# Parameters: dose or concentration left out as unconfirmed
row,SMILES,Percent Effect [%]
1,Cc1ccc(N2CC[C@@H]3[C@@H]2CCN3C(=O)Cc2ccsc2)nn1.O=C(O)C(F)(F)F,8.036
2,O=C(O)C(F)(F)F.O=C(O)[C@]12CCCN(C3CCOC3)C[C@H]1CN(c1nncs1)C2 (some centres undefined),32.9
3,CC(C)n1cnnc1CN(C)Cc1cnc(-c2ccccn2)nc1,32.7
4,CN(CCC(O)c1ccccc1)Cc1nc(-c2ccccc2)no1 (centres undefined),28.98
5,CC(C)(C)C(=O)N1C[C@H](c2ccsc2)[C@H]2CN(C3CCCCC3)CC[C@H]21.Cl,6.818
6,O=C(CC1CCCO1)NCCCC(=O)Nc1ccc(Cl)cc1 (centres undefined),63.53
7,COc1ccc(C)cc1CNC(=O)C1=NN(c2ccccc2)C(=O)CN1,30.82
8,O=C(O)C(F)(F)F.O=C(O)C(F)(F)F.c1cnc(N2C[C@H]3CN(CC4CCOC4)C[C@H]3C2)nc1 (some centres undefined),-39.47
9,Cn1cc(N2CC3(CCN(Cc4ccsc4)CC3)OCC2=O)cn1.O=C(O)C(F)(F)F,-18.04
10,c1ccc(-c2cc(CN3C[C@@H]4CC[C@H](C3)N(CC3CCC3)C4)on2)cc1,105.8
11,CN(C)S(=O)(=O)N1C[C@H]2C[C@H](C(=O)Nc3ccccc3)[C@@H](C1)O2,3.45
12,CCN1CCN(CCCNC(=O)c2cc3ccc(C)cc3nc2C)CC1,-11.33
13,CC(C)c1cc(=O)[nH]c(C(C)(C)N)n1.Cl,-1.854
14,CN(C)S(=O)(=O)N1CCC[C@]2(C[C@@H](Oc3ncccc3F)CO2)C1.O=C(O)C(F)(F)F,-8.336
15,CC(C)(C)c1cn2c(n1)C(CNCc1cnn3ccccc13)CCC2 (centres undefined),15.66
16,CC(C)CN1CC[C@@H]2[C@H](CC1)N(S(C)(=O)=O)CCS2(=O)=O.O=C(O)C(F)(F)F,-8.964
17,COCCNC(=O)Cn1c(C)cc2nc(SC)n(CC(C)C)c(=O)c21,-7.488
18,COc1ccccc1CN1CC(OC)CN(C(=O)CC(C)C)CC1=O (centres undefined),-13.24
19,Cl.O=C(O)CC1CN(Cc2ccccc2)CCO1 (centres undefined),70.76
20,Cc1n[nH]cc1CNC(C(=O)N1CCCCC1)c1ccccc1 (centres undefined),-8.652
21,COCC1CN(c2ccc(C)nn2)Cc2cnn(C)c21.O=C(O)C(F)(F)F.O=C(O)C(F)(F)F (centres undefined),33.23
22,Cn1cc(-c2ncc3c(c2C(=O)O)CCN(Cc2ccccn2)C3)cn1.O=C(O)C(F)(F)F.O=C(O)C(F)(F)F,44.96
23,CC(=O)Nc1nc(CN2CCCC2Cn2cncn2)cs1 (centres undefined),-13
24,Cn1c(CNCC2CCCN2c2cccnn2)nc2ccccc21 (centres undefined),3.675
